Each structure is given as a SMILES string. About 83,000 compounds went through this panel and 20% of them were active in at least one assay; those are over-represented in the sample as a whole.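 Each cell line was grown in a 96-well plate and treated with one concentration of compound for 48 hours. Values below 10 were considered active.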 Values without a mark were called inactive. Active and inactive are the calls of the source.

The experiment deals with HT29 colon. The experiment is described as follows: NCI-60 one-dose screen, 48 h (100 = growth as untreated, 0 = no growth, -100 = all killed). Conditions: 10 µM unless noted.
Take `N#C/C(=C\c1ccc(-c2ccc(Cl)c(Cl)c2)o1)c1nc(-c2ccco2)cs1`: the growth is 88%.

Turning to `CC(C)C1=C[C@@]23CC[C@@H]4[C@](C)(CCC[C@@]4(C)C(=O)N4CCCNCC4)[C@H]2C[C@@H]1[C@H]1C(=O)CCC(=O)[C@H]13`, the growth is 108%.

On to `COc1ccc(CCNc2nc(SC)nc(-c3cccc([N+](=O)[O-])c3)c2C#N)cc1OC`, for which the growth is 93.6%.

As to `Cc1cc(NS(=O)(=O)c2ccc(-c3cnc(C4CC4)o3)cc2)ccc1Cl`, the growth was -17.1% (active).

Consider `COc1ccc(-c2cc(C(=O)N=Nc3c(O)[nH]c4ccc(Br)cc34)no2)cc1`, for which the growth was 100%.

On to `CCCOc1cc2ccccc2cc1C(=O)Nc1nc(NC)c2c(ccc3nccc32)[nH]1`, for which the growth was -73.1% (active).

As for `CCCCN(CCCC)CCCn1c(-c2ccccc2)ccc1-c1ccccc1`, the growth was 33.1%.

As for `Cc1nc2ccccc2n1C(=O)C[C@@H]1NC(=S)NC1=O`, the growth was 105%.

For the molecule `N#CCCN=Nc1c(O)[nH]c2ccc([N+](=O)[O-])cc12`, the growth was 101%.

Turning to `Cc1cc(N2CCOCC2)nc(NCc2cc(Nc3ccnc4cc(Cl)ccc34)ccc2F)n1`, the growth was -28.5% (active).

Take `Nc1n[nH]c2ccc([C@@H]3Nc4cc5c(cc4[C@H]4C6CCC(C6)[C@@H]34)C(=O)NC5)cc12` (some centres undefined): the growth is 12%.

With `c1ccc(-c2c(-c3ccccc3)[n+](Cc3ccc4ccccc4c3)c(-c3ccc(-c4nc5ccccc5s4)cc3)n2Cc2ccc3ccccc3c2)cc1`, the growth is -85.5% (active).

Consider `C=CC(=O)Nc1cccc(-c2nc(SC)nc(NCc3ccccc3)c2C#N)c1`, for which the growth was 62.2%.

Take `CCCOc1ccc2nc(NC(=O)OC)[nH]c2c1`: the growth was 0.423% (active).

For `COc1cccc(/C=C2\Oc3cc(OCCN4CCCC4)ccc3C2=O)c1`, the growth was 35.2%.

In the case of `COc1ccc(/C=C2\Oc3cc(OCCCCN4CCCC4)ccc3C2=O)cc1`, the growth was 6.71% (active).

For `COc1cccc(-c2nn(C(C)(C)C)cc2-c2ccnc(NCCCNS(=O)(=O)c3cccc4ccccc34)c2)c1`, the growth is 103%.

For `COc1cccc(-c2nc3sccn3c2-c2ccnc(NCCCNS(=O)(=O)c3c(Cl)cccc3Cl)c2)c1`, the growth is 48.4%.

Consider `O=C1c2cc3c(cc2-c2c1c1cc(F)c(F)cc1c(=O)n2CCCn1ccnc1)OCO3`, for which the growth is 3.52% (active).

As to `O=C(/C=C/c1cccc(Cl)c1)c1ccc(O)c(CN2CCN(c3cc4c(cc3F)c(=O)c(C(=O)O)cn4C3CC3)CC2)c1`, the growth was 4.36% (active).

`CCCn1c(=O)[nH]c(N)c([C@H]2c3ccccc3Oc3[nH]c(=O)n(CCC)c(=O)c32)c1=O`: the growth is 85.3%.

As for `N#CCCN=Nc1c(O)[nH]c2ccc(F)cc12`, the growth is 110%.

As for `COc1ccc(-c2n[nH]nc2-c2csc3ccccc23)cc1OC`, the growth is 8.59% (active).

Turning to `COc1cc(/C=C/c2cc(O)c3cc(C(C)=O)c(=O)oc3c2)cc2c1O[C@]1(C)CC[C@@H](O)C(C)(C)[C@H]1C2`, the growth is 60.5%.

Regarding `O=C(N=Nc1c(O)[nH]c2ccc(Br)cc12)c1cc(-c2ccccc2)on1`, the growth is 97%.

Consider `CSc1nc(NCc2ccccc2)c(C#N)c(-c2cccc([N+](=O)[O-])c2)n1`, for which the growth is 103%.

On to `O=S(=O)(Nc1ccc(Cl)c(F)c1)c1ccc(-c2cnc(C3CC3)o2)cc1`, for which the growth was -6.67% (active).

Consider `CC1(C)CC[C@]2(C(=O)Nc3ccccn3)CC[C@]3(C)C(=CC[C@@H]4[C@@]5(C)C/C(=C/c6cccnc6)C(=O)C(C)(C)[C@@H]5CC[C@]43C)[C@H]2C1`, for which the growth was 25.1%.

For `O=S(=O)(Nc1ccc(Br)c(Cl)c1)c1ccc(-c2cnc(C3CC3)o2)cc1`, the growth was -15.3% (active).

Turning to `C=C(C)[C@@H]1CC[C@]2(C(N)=O)CC[C@]3(C)[C@H](CC[C@@H]4[C@@]5(C)C/C(=C/c6ccco6)C(=O)C(C)(C)[C@@H]5CC[C@]43C)[C@@H]12`, the growth was 98.5%.

As to `Cc1nc2c3c(-c4ccccc4)c(-c4ccccc4)oc3ncn2n1`, the growth is 95.8%.

`COc1cccc(-c2nn(C(C)(C)C)cc2-c2ccnc(NCCCNS(=O)(=O)c3ccc(C)cc3)c2)c1`: the growth is 105%.

Regarding `COc1ccc(-c2nc3ccc(-c4nc5ccc(N6CCN(c7ccc(F)cc7)CC6)cc5[nH]4)cc3[nH]2)cc1OC`, the growth is 44.3%.

As to `O=C1NC(=S)NC(=O)C1CC(=O)n1c(-c2ccccc2)nc2ccccc21`, the growth is 106%.

These data come from PubChem BioAssay (NCI).
